Inconclusive results are not listed. Calls of active or inactive are those of the source.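 Rule for the calls, unless noted: active = percent response above a set limit, the screen-wide mean plus 3 SD (cut at about 130% in these data); inactive = the rest.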
Tests used:
[1] = rapamycin-like changes in RPL19A-GFP expression – cell-based, S. cerevisiae, multiplex flow cytometry, primary screen (AID 1862; in the data active = percent of DMSO control GFP below about 86%;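 note: lower values mimic rapamycin by blocking the RPL19A rise seen in DMSO cells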); conditions: S. cerevisiae RPL19A-GFP strain, flow cytometry fluorescence, 3 h; at 10 µM; stronger effect = lower value
[2] = TOR pathway GLN3 branch reporter MEP2-GFP changes – S. cerevisiae, multiplex flow cytometry, primary screen (AID 1867;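 active = GFP response, as percent of the DMSO control, above the screen-wide mean plus 3 SD, about 139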;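 note: median GFP channel fluorescence of barcode-gated MEP2-GFP cells measured by flow cytometry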); conditions: S. cerevisiae MEP2-GFP strain, 3 h, at 10 µM, stronger effect = higher value, 100% means same as DMSO wells
[3] = TOR pathway RTG branch CIT2 reporter changes – S. cerevisiae, GFP fusion, multiplex flow cytometry, primary screen (AID 1870);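 note: barcoded CIT2-GFP strain pooled with four other GFP strains with rapamycin as positive control; median GFP fluorescence per well over plate mean of DMSO wells so 100% = DMSO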; conditions: S. cerevisiae CIT2-GFP expression, 3 h, at 10 µM, stronger effect = higher value
[4] = TOR pathway LAP4-GFP level changes – S. cerevisiae, multiplex flow cytometry, primary screen (AID 1873;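 active = GFP signal, as percent of the solvent control, above the screen mean plus 3 SD, about 149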); conditions: S. cerevisiae LAP4-GFP expression, 3 h, at 10 µM, stronger effect = higher value
[5] = yeast AGP1-GFP level changes, GLN3 branch – cell-based, multiplex flow cytometry, S. cerevisiae, primary screen (AID 1887;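 active = GFP signal above the screen-wide mean plus 3 SD, that is over about 124.5% of the solvent control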;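 note: AGP1-GFP fusion strain of S. cerevisiae within a five-strain barcoded multiplex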); conditions: 3 h, at 10 µM, stronger effect = higher value
[6] = hit retest on RPL19A-GFP reporter strain – cell-based, S. cerevisiae, flow cytometry, cherry picks, mother/daughter gates, confirmation (AID 2270;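 active = GFP response below 50% of the DMSO control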); conditions: 3 h, at 10 µM, stronger effect = lower value, 100 = same GFP as DMSO wells
[7] = yeast TOR pathway reporter LAP4-GFP change – cell-based, cherry picks, flow cytometry, mother/daughter gates, confirmation (AID 2271;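 active = GFP response above 150% of the DMSO control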;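 note: ratio of sample to DMSO plate mean so 100% equals DMSO level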); conditions: S. cerevisiae LAP4-GFP strain, 3 h, at 10 µM, stronger effect = higher value, 100 means same as DMSO control
[8] = TOR pathway reporter MEP2-GFP, retest of hits – S. cerevisiae, flow cytometry GFP, cherry picks, confirmation (AID 2272;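 active = GFP response above 150% of the DMSO control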;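 note: ratio of well signal to plate DMSO mean so 100% equals DMSO level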); conditions: S. cerevisiae MEP2-GFP strain, 3 h, at 10 µM, stronger effect = higher value
[9] = TOR pathway CIT2 reporter hit retest – S. cerevisiae, GFP fusion, cherry picks, mother/daughter gates, confirmation (AID 2274;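 active = GFP response above 150% of the DMSO level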); conditions: S. cerevisiae CIT2-GFP strain, flow cytometry, 3 h, at 10 µM, stronger effect = higher value
[10] = reduced mouse 2C T cell binding to pMHC/ICAM-1 vesicles – MLPCN validation set, flow cytometry, LFA-1/ICAM-1 modulator project, pilot screen (AID 2523;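 active = response below a set limit, under 55% cells CD8-positive and vesicle-bound, and CD8 cells' 90th-percentile brightness under 279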;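 for vesicle binding response: mean PE anti-B7-1 fluorescence of CD8+ cells relative to row control; 100% = QL9-loaded vesicles with DMSO vehicle in the same plate row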); conditions: 2C mouse CD8+ T cells, at 7 µM, stronger effect = lower value; double positive events: measured here: CD8+/vesicle+ event percentage
[11] = target: Integrin beta-1 (Homo sapiens) + Integrin alpha-4 (Homo sapiens) (UniProt P13612+P05556); experiment: alpha4beta1 integrin LIBS antibody binding reduction – U937 cells, HUTS-21 mAb, flow cytometry, validation set, VLA-4 allosteric modulator project, pilot screen (AID 2674;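 active = inhibition above 50%, about 3 SD of the validation set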;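 note: antibody binding induced by the VLA-4 ligand LDV present at three times its Kd; 0% = LDV ligand with antibody and no compound and 100% = antibody without LDV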); conditions: HUTS-21 LIBS mAb binding, at 6.7 µM, stronger effect = higher value, binding induced by LDV ligand
[12] = calorie-restriction mimetic ROS inhibitors, yeast – validation compound set, pilot screen (AID 2706;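 active = superoxide response below 65% of plate, a cut near 3 SD across the whole screen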;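 note: yeast exposed to compound for one week at 30 degrees C before staining; 100% = mean of all compound wells on the same plate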); conditions: S. cerevisiae aging, superoxide DHE fluorescence; at 10 µM; stronger effect = lower value
[13] = target: Beta-adrenergic receptor kinase 1 (Homo sapiens) (UniProt P25098); experiment: GRK2 binders displacing RNA aptamer, biochemical, validation, human GRK2, bead flow cytometry (AID 488806;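 active = aptamer binding inhibition above 30%, about 3 SD of noise from non-fluorescent compounds; inactive = inhibition at or below 30%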); conditions: bead-bound GRK2, FAM-aptamer displacement, at 10 µM, stronger effect = higher value
[14] = target: Beta-2 adrenergic receptor (Homo sapiens) (UniProt P07550); experiment: agonist-induced loss of surface beta2AR – cell-based, FAP fluorogen, flow cytometry, validation set, pilot screen (AID 504459;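 active = percent response above 42, roughly 3 SD of non-fluorescent test compounds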;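 note: agonist-driven loss of surface beta2AR via internalization measured by FAP dye flow cytometry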); conditions: Am2.2-beta2AR cells, at 10 µM, stronger effect = higher value
[15] = target: AP-2 complex subunit beta (Homo sapiens) (UniProt P63010); experiment: beta-arrestin/AP2 interaction blockers – biochemical, validation set, GST-AP2 beads, flow cytometry, pilot screen (AID 504541;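 active = inhibition above 54%, about 3 SD of non-fluorescent compounds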;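 note: AP2 carries R879A mutation and is captured from E. coli lysate; bead-bound FITC arrestin peptide fluorescence measuring arrestin peptide binding to AP2; 0% = DMSO wells and 100% = excess unlabeled arrestin peptide control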); conditions: FITC arrestin peptide, at 10 µM, stronger effect = higher value, AP2 beta2 appendage fragment, R879A mutant
[16] = cytosolic pH regulators acting via V-ATPase – S. cerevisiae, pHLuorin, HTS validation (AID 504600; in the data active = response above about 15%;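 note: plate controls were DMSO for no effect and reference compound for full effect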); conditions: V-ATPase proton transport, at 10 µM, stronger effect = higher value
[17] = tested on: anti-desmoglein-3 scFv antibody binding to human DSG3; experiment: blockers of pathogenic pemphigus antibody–desmoglein-3 binding – biochemical, validation compound set, bead-based, flow cytometry, pilot screen (AID 588368;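 active = binding below the plate cutoff, the plate median minus 3 SD, with a reading above zero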;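 note: signal is the median channel fluorescence of bead-bound GFP antibody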); conditions: Protein G beads, DSG3-Fc, scFv-GFP binding, at 10 µM, stronger effect = lower value
[18] = Nile Red efflux blockade in pump-expressing yeast – validation compound set, multiplex, phenotypic, pilot screen (AID 588506;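 active = efflux inhibition above 0.42, the validation set average plus 4 SD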;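 note: Nile Red retained in cells so higher fluorescence means more efflux inhibition; 0 = negative control wells and 1 = enniatin B 25 µM full block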); conditions: S. cerevisiae pump-expressing triplex, Nile Red efflux flow cytometry; at 10 µM; stronger effect = higher value; the pumps come from Candida albicans
[19] = target: ATP-binding cassette sub-family B member 6 (Homo sapiens) (UniProt Q9NP58); experiment: blockers of ABCB6-driven porphyrin uptake – K562-ABCB6 cells, flow cytometry, validation set, pilot screen (AID 588550;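 active = inhibition above the screen-wide mean plus 3 SD, about 51%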;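 note: 0% = DMSO wells and 100% = benzethonium chloride 70 µM positive control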); conditions: K562-ABCB6 porphyrin accumulation, 1 h, at 10 µM, stronger effect = higher value
[20] = AML differentiation inducers, ER-HoxA9 marrow cells – cell-based, GFP/MAC1 double positive, flow cytometry, validation set, primary screen (AID 588685;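 active = differentiation response of at least 50%, scaled between solvent and reference control, from cells with both markers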;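 note: compound exposure lasts four days before antibody staining and flow analysis; 0% = DMSO wells and 100% = 5 µM fulvestrant positive control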); conditions: stronger effect = higher value, normalized: vehicle 0, fulvestrant 100
[21] = measured here: daughter cell gate
[22] = measured here: mother cell gate

Chain of ATP-binding cassette sub-family B member 6 (Homo sapiens) (Q9NP58 whole entry, looked up): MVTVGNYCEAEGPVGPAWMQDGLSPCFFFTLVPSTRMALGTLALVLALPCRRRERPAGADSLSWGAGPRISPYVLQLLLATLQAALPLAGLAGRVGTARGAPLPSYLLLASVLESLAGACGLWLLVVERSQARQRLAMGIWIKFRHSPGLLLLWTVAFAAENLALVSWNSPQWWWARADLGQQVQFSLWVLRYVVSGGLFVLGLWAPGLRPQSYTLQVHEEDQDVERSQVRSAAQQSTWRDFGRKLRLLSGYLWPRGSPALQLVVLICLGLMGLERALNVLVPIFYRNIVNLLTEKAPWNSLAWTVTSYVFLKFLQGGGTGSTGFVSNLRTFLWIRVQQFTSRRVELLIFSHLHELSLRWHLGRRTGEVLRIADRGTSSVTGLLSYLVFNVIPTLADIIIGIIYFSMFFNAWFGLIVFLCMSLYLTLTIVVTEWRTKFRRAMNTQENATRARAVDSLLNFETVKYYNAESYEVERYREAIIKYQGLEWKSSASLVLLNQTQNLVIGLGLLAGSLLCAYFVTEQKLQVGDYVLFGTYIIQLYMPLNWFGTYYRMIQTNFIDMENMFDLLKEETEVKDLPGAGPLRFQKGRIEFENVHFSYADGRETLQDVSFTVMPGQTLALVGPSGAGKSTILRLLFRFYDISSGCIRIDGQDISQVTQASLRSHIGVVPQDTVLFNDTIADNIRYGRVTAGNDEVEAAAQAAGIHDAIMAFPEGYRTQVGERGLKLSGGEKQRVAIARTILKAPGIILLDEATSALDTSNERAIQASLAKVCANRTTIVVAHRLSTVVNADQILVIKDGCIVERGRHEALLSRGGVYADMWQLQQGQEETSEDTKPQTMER
Chain of Integrin beta-1 (Homo sapiens) + Integrin alpha-4 (Homo sapiens) (P05556 whole entry, looked up): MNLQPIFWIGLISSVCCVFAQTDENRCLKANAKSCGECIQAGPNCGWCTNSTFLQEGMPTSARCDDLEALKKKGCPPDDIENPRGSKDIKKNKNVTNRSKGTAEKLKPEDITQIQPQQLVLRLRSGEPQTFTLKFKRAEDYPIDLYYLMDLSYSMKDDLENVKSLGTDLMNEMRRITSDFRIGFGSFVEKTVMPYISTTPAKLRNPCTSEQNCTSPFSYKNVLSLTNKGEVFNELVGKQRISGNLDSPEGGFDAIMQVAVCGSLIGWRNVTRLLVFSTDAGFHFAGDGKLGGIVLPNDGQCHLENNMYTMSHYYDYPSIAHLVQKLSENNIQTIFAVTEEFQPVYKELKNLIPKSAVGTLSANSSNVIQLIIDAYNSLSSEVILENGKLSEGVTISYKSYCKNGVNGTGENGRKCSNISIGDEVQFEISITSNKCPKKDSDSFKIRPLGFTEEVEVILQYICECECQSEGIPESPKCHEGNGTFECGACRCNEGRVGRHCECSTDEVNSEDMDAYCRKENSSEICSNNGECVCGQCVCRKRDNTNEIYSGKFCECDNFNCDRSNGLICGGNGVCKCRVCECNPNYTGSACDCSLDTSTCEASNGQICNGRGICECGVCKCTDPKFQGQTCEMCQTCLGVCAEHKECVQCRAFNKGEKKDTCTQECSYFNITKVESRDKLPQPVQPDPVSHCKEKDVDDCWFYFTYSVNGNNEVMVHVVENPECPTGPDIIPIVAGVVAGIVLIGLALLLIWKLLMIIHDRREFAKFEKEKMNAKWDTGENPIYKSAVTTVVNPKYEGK
Chain of Integrin beta-1 (Homo sapiens) + Integrin alpha-4 (Homo sapiens) (P13612 whole entry, looked up): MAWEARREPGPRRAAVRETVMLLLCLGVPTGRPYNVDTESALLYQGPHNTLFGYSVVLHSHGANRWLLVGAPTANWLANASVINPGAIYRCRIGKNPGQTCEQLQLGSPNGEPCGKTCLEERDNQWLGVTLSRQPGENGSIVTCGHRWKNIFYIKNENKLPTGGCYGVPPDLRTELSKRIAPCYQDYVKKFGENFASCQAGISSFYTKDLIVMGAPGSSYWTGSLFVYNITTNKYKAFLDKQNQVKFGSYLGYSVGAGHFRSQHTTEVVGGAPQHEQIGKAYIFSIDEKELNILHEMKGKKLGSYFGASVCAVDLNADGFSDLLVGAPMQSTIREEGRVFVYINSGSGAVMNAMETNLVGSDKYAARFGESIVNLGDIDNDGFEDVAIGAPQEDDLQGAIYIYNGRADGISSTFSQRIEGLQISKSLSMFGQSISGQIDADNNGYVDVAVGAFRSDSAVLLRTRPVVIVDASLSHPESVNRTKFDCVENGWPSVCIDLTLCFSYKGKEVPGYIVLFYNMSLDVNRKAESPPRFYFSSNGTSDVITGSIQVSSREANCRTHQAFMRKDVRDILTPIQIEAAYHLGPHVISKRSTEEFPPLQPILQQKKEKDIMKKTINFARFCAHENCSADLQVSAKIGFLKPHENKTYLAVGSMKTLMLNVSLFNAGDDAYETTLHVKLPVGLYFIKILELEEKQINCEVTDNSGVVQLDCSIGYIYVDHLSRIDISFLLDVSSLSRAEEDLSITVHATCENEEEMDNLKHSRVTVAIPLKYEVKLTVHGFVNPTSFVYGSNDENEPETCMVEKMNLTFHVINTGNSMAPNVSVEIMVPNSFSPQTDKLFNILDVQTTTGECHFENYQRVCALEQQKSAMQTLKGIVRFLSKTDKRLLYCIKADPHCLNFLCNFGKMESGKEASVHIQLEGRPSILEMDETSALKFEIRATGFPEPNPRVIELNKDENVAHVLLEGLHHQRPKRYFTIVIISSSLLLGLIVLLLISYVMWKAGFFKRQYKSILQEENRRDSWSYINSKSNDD
Chain of AP-2 complex subunit beta (Homo sapiens) (P63010 whole entry, looked up, the tested form may be a part, one chain of several): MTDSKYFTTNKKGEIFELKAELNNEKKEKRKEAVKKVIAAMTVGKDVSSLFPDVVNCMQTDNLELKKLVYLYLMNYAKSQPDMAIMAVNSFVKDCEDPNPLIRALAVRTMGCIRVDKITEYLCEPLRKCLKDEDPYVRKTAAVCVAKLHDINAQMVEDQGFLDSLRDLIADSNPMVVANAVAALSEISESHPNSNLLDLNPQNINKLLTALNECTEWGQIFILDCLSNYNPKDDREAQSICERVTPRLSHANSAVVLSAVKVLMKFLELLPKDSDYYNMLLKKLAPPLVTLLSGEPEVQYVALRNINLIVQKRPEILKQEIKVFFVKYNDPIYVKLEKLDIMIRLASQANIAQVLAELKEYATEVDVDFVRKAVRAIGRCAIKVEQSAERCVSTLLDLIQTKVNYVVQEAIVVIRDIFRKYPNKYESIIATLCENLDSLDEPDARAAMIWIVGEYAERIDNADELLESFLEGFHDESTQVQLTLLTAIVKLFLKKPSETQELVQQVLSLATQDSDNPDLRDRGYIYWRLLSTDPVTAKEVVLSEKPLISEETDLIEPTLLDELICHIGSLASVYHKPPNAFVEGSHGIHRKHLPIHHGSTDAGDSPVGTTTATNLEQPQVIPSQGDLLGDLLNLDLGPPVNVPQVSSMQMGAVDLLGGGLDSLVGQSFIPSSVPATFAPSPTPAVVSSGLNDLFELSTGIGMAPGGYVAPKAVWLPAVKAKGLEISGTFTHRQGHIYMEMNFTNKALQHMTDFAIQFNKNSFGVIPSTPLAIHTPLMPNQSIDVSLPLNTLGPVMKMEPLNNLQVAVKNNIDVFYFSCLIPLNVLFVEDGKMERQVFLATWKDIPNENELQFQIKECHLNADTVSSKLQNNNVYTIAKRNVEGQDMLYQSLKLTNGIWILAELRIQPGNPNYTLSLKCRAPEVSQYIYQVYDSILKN
Chain of Beta-2 adrenergic receptor (Homo sapiens) (P07550 whole entry, looked up): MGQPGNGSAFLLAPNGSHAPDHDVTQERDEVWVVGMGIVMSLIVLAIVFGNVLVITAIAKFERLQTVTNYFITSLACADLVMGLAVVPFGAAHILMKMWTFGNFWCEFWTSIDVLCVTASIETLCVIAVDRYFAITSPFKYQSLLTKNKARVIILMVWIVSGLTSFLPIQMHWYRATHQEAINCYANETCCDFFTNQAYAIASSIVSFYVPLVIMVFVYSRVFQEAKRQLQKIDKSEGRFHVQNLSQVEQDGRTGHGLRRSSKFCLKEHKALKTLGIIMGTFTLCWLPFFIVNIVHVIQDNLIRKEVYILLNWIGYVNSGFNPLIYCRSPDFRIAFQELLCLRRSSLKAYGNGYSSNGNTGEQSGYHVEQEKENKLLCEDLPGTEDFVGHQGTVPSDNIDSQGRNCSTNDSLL
Chain of Beta-adrenergic receptor kinase 1 (Homo sapiens) (P25098 whole entry, looked up): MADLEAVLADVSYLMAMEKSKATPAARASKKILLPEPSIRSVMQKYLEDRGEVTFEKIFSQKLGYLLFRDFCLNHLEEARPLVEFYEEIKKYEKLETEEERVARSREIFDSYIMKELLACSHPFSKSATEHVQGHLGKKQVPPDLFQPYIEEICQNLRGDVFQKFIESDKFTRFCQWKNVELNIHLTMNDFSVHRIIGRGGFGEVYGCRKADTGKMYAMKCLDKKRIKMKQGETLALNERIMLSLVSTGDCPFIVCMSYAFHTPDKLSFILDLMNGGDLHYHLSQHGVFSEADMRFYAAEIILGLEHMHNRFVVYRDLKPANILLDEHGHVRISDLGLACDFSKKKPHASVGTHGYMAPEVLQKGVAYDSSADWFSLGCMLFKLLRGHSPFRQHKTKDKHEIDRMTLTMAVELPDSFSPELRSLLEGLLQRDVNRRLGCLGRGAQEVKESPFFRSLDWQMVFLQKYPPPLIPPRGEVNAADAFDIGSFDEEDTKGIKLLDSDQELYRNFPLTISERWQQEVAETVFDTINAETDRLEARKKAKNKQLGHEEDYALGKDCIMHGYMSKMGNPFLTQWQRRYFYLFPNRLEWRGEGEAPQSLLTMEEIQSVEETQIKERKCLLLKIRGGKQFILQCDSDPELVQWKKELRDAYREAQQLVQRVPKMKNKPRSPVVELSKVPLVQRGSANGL

O=C(NC1CCCCC1)N1CCc2[nH]c3ccccc3c2C1
107%: GFP response, % of DMSO [9, 22]
active: GFP response vs DMSO [2] 147%
inactive: percent of DMSO control GFP [1] 89.3% | percent response of DMSO control [3] 119% | GFP response vs DMSO [4] 83.6% | GFP response, % of DMSO [5] 93.1% | GFP response vs DMSO [6] 98.8% | GFP response relative to DMSO [7] 97.9% | GFP response vs DMSO [8] 100% | GFP response, % of DMSO [9] 107% | vesicle binding response [10] 212% | inhibition [11] 24.9% | superoxide response (% of plate) [12] 90.3% | aptamer binding inhibition [13] 3% | response [14] 10.8% | inhibition [15] 12.6% | response [16] 13.8% | binding (% of control) [17] 219% | efflux inhibition (fraction of control) [18] 0.27 | inhibition [19] 6% | differentiation response [20] 10.6%
98.3%: GFP response relative to DMSO ([7]; measured here: mother cell gate response)
97.6%: GFP response relative to DMSO ([7]; measured here: daughter cell gate response)
98.1%: GFP response vs DMSO [6, 21]
105%: GFP response, % of DMSO [9, 21]
98.5%: GFP response vs DMSO [6, 22]
61.4%: double positive events [10]

CC(=O)N1CCN(c2ccc(OC[C@H]3CO[C@](Cn4ccnc4)(c4ccc(Cl)cc4Cl)O3)cc2)CC1
active: efflux inhibition (fraction of control) [18] 0.59
63.3%: double positive events [10]
inactive: percent of DMSO control GFP [1] 105% | GFP response vs DMSO [2] 108% | percent response of DMSO control [3] 111% | GFP response vs DMSO [4] 109% | GFP response, % of DMSO [5] 111% | vesicle binding response [10] 188% | inhibition [11] 4.27% | superoxide response (% of plate) [12] 100% | aptamer binding inhibition [13] -2% | response [14] 0.01% | inhibition [15] 6.3% | response [16] -2.33% | binding (% of control) [17] 98.1% | inhibition [19] -9% | differentiation response [20] -10.4%

CN1CCN(C2=Nc3ccccc3Oc3ccc(Cl)cc32)CC1
61.6%: double positive events [10]
inactive: percent of DMSO control GFP [1] 101% | GFP response vs DMSO [2] 115% | percent response of DMSO control [3] 111% | GFP response vs DMSO [4] 79.8% | GFP response, % of DMSO [5] 100% | vesicle binding response [10] 223% | inhibition [11] 4.52% | superoxide response (% of plate) [12] 112% | aptamer binding inhibition [13] -9% | response [14] -6.79% | inhibition [15] -13.5% | response [16] 0.86% | binding (% of control) [17] 109% | efflux inhibition (fraction of control) [18] 0.19 | inhibition [19] 14% | differentiation response [20] -0.82%

Cc1ccc(C(=O)Nc2ccc(O)cc2C(=O)O)cc1C
inactive: percent of DMSO control GFP [1] 105% | GFP response vs DMSO [2] 99.6% | percent response of DMSO control [3] 102% | GFP response vs DMSO [4] 75.2% | GFP response, % of DMSO [5] 86.8% | vesicle binding response [10] 274% | inhibition [11] 9.13% | superoxide response (% of plate) [12] 103% | aptamer binding inhibition [13] 3% | inhibition [15] -1.05% | response [16] 1.04% | binding (% of control) [17] 106% | efflux inhibition (fraction of control) [18] 0.05 | inhibition [19] -4% | differentiation response [20] 5.6%
58.8%: double positive events [10]
active: response [14] 51.5%

COc1ccc(NC2=C(Cl)C(=O)N(c3ccccc3)C2=O)c(OC)c1
inactive: percent of DMSO control GFP [1] 105% | GFP response vs DMSO [2] 110% | percent response of DMSO control [3] 107% | GFP response vs DMSO [4] 106% | GFP response, % of DMSO [5] 109% | vesicle binding response [10] 159% | inhibition [11] -1.09% | superoxide response (% of plate) [12] 94.5% | aptamer binding inhibition [13] 1% | response [14] 1.18% | inhibition [15] 0.15% | response [16] 1.06% | binding (% of control) [17] 97% | efflux inhibition (fraction of control) [18] -0.25 | inhibition [19] -3% | differentiation response [20] -4.57%
60.1%: double positive events [10]

CN(CCO)CC(O)Cn1cnc2c1c(=O)n(C)c(=O)n2C (stereo not given) (tested in a mixture with another compound)
inactive: percent of DMSO control GFP [1] 101% | GFP response vs DMSO [2] 109% | percent response of DMSO control [3] 100% | GFP response vs DMSO [4] 106% | GFP response, % of DMSO [5] 112% | vesicle binding response [10] 211% | inhibition [11] 14.2% | superoxide response (% of plate) [12] 93.2% | aptamer binding inhibition [13] -1% | response [14] -18.1% | inhibition [15] -3.41% | response [16] -1.98% | binding (% of control) [17] 103% | efflux inhibition (fraction of control) [18] -0.09 | inhibition [19] 7% | differentiation response [20] -3.02%
62.5%: double positive events [10]

O=C(Oc1ccccc1)Oc1ccc2c(c1)oc(=O)c1ccccc12
inactive: percent of DMSO control GFP [1] 96.3% | GFP response vs DMSO [2] 126% | percent response of DMSO control [3] 106% | GFP response vs DMSO [4] 90.2% | GFP response, % of DMSO [5] 102% | vesicle binding response [10] 230% | inhibition [11] -6.15% | superoxide response (% of plate) [12] 78.2% | aptamer binding inhibition [13] 2% | response [14] 4.41% | inhibition [15] 4.7% | response [16] 0.05% | binding (% of control) [17] 94.7% | efflux inhibition (fraction of control) [18] 0.34 | inhibition [19] 4% | differentiation response [20] 8.19%
60.1%: double positive events [10]

O=C(NCc1ccc2c(c1)OCO2)c1ccc2c(c1)OCCO2
inactive: percent of DMSO control GFP [1] 101% | GFP response vs DMSO [2] 105% | percent response of DMSO control [3] 105% | GFP response vs DMSO [4] 92.6% | GFP response, % of DMSO [5] 101% | vesicle binding response [10] 132% | inhibition [11] 11% | superoxide response (% of plate) [12] 104% | aptamer binding inhibition [13] -1% | response [14] 0.83% | inhibition [15] -6.32% | response [16] -0.38% | binding (% of control) [17] 103% | efflux inhibition (fraction of control) [18] -0.21 | inhibition [19] 11% | differentiation response [20] 20.3%
61%: double positive events [10]

COc1cc(-c2cccs2)cc(=O)c2c(C)oc(C)c12
active: response [14] 54% | inhibition [15] 54.7%
inactive: percent of DMSO control GFP [1] 97.6% | GFP response vs DMSO [2] 105% | percent response of DMSO control [3] 84.4% | GFP response vs DMSO [4] 142% | GFP response, % of DMSO [5] 93.2% | vesicle binding response [10] 235% | inhibition [11] -160% | superoxide response (% of plate) [12] 96.1% | aptamer binding inhibition [13] -1% | response [16] -7.46% | binding (% of control) [17] 105% | efflux inhibition (fraction of control) [18] 0.26 | inhibition [19] 2% | differentiation response [20] 4%
62.6%: double positive events [10]

COc1ccc(C2C(C#N)=C(N)Oc3cc(C)[nH]c(=O)c32)c(OC)c1OC (stereo not given)
inactive: percent of DMSO control GFP [1] 88.2% | GFP response vs DMSO [2] 117% | percent response of DMSO control [3] 92.6% | GFP response vs DMSO [4] 78.1% | GFP response, % of DMSO [5] 97% | vesicle binding response [10] 168% | inhibition [11] 14.2% | superoxide response (% of plate) [12] 97.7% | aptamer binding inhibition [13] 4% | response [14] -4.98% | inhibition [15] -3.85% | response [16] -1.92% | binding (% of control) [17] 109% | efflux inhibition (fraction of control) [18] 0.16 | inhibition [19] 10% | differentiation response [20] 0%
63.8%: double positive events [10]
